Measured values from ChEMBL document CHEMBL4513216, “Probing the Open Global Health Chemical Diversity Library for Multistage-Active Starting Points for Next-Generation Antimalarials” (ACS Infect Dis, 2020).
About 2,100 (3.2%) of roughly 65,000 compounds showed an effect of 50% or more. The median lay at about -52%. Shown is part of a subset that was picked to be rich in strong results.

Each compound was assayed on Plasmodium falciparum (assay: Screen against P. falciparum Asexual Blood Stage (ABS), at 5uM). Conditions: tested at 5 uM.
Type: functional, Dd2

Structure (SMILES)	INHIBITION [%]
Cc1cc(-c2nn3c(C(C)C)nnc3s2)on1	-33
CC[C@@H](C)[C@@H](N)C(=O)Nc1cccc(-c2cnc(N(C)C)nc2)c1	-60.2
CC(=O)Nc1ccc(-n2cncn2)c(F)c1	47.2
O=C(c1cccs1)N1C[C@H]2CCC[C@@]2(COCC2CCOCC2)C1	-18.1
COc1ccccc1N1CCC(CNCc2cccc(O)c2)C1 (configuration not stated)	56.8
CCc1cnc(C)nc1NCCN1CCOCC1	-11.8
Cn1cccc1C(=O)NCc1ccnc(C2CCCOC2)n1 (configuration not stated)	-162
Cc1cc(-c2cnc(N3CCCCCC3)nc2-c2cccnc2C)on1	3.45
COCC(=O)N1CCC(C(=O)c2cc(C)cnc2N)CC1	-65.6
Cc1ccc2c(c1)C(NC1CCN(C)CC1)CCCO2 (configuration not stated)	66.8
COc1cccc(CN2CCCCCC2c2cccc(F)c2)c1O (configuration not stated)	57.6
O=C(Nc1cccnc1)NC1CCN(c2ccccc2OC(F)F)C1 (configuration not stated)	16
COC(=O)c1cc(C(=O)N2CCCC(C)C2)n(-c2ccccc2)n1 (configuration not stated)	50.2
CC(=O)N1[C@H](CN(C)C)C[C@@H]2CN(C(=O)c3cccc(F)c3)CC[C@@H]21	-116
CCN(CC1CCOC1)S(=O)(=O)Cc1ccccc1Cl (configuration not stated)	-53.1
CC(=O)N1CCN(CC(C)(O)c2cccc(C(F)(F)F)c2)CC1 (configuration not stated)	-10.4
COC[C@H]1CCC[C@]12CN(CCc1ccccc1)CCO2	-30.9
CCN(CC)C(=O)c1ccn(COc2cccc(Cl)c2Cl)n1	-133
O=C1CC[C@H]2[C@H](CCN2S(=O)(=O)C2CC2)N1CCN1CCCC1	-109
O=C(c1ccc[nH]1)N1CCn2cc(Cn3cccn3)nc2C1	-68.4
Cc1nccc(N[C@H]2CN(CCS(C)(=O)=O)C[C@@H]2C2CC2)n1	-88.4
Cc1nnc2ccc(N3CCC4(CCOC4)C3)nn12 (configuration not stated)	-37.2
CC(C)(CO)CCCNC(=O)NC1(c2cccc(F)c2)CC1	-79.4
COc1ccc(F)cc1-c1ccccc1CC1CNCCNC1=O (configuration not stated)	51.7
COc1ccc2c(c1)C(=O)NC1(CC2)CCN(Cc2ccccc2)C1 (configuration not stated)	64.7
O=C(c1nn[nH]c1Nc1ccc(Cl)cc1)N1CCCCCC1	23.3
COc1ccccc1-n1nc(CC(C)C)nc1CSc1nnc(N)s1	-36.5
